# Test results reported in PubChem BioAssay (NCI).
# Compounds without any hit were thinned out: in the full panel of roughly 79,000, 15% have a hit. The source made the active and inactive calls. No stated cut-off is given here; in the data, active means growth inhibition above about 70%; inactive means the rest.
# Assay: NCI Yeast Anticancer Drug Screen. Data for the rad50 strain (AID 155);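 further: 0% = growth of vehicle-only cultures of the same strain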
# Settings: S. cerevisiae rad50 strain growth inhibition; at 50.0 µM; hits give high values
# How it was run: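 Compounds were tested on a yeast strain with an engineered DNA damage repair alteration; the reported value is growth inhibition normalised to vehicle treatment.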
row,SMILES,growth inhibition
1,COc1cc2c(cc1O)C(=O)CCCC2,-13.8% (inactive)
2,CC(O)C1CCCCC1O (stereo not drawn),5.15% (inactive)
3,CC(=O)OCC1OC(n2cccnc2=O)C(OC(C)=O)C1OC(C)=O (stereo not drawn),-0.55% (inactive)
4,CCCCOC(=O)c1c2nc3c(C(=O)OCCCC)ccc(C)c3oc-2c(C)c(=O)c1NC(C)=O,19.4% (inactive)
5,O=C(Nc1cccc([N+](=O)[O-])c1)OCC#CCOC(=O)Nc1cccc([N+](=O)[O-])c1,3.8% (inactive)
6,Nc1cccc2ccc(Cl)nc12,37.9% (inactive)
7,O=P(O)(O)OC1C(OP(=O)(O)O)C(OP(=O)(O)O)C(OP(=O)(O)O)C(OP(=O)(O)O)C1OP(=O)(O)O.[Cu+2] (stereo not drawn),-18.1% (inactive)
8,CC(C)SSC(=O)N1CCCC1C(=O)O (stereo not drawn),-1.6% (inactive)
9,O=[N+]([O-])c1ccc(/C=N\NC(=S)Nc2ccc3cn[nH]c3c2)cc1,19.9% (inactive)
10,COC(=O)CCCCCNC(=O)NCCCCCC(=O)OC,4.6% (inactive)
11,COc1cc2c(cc1Cc1cc(OC)c(OC)c(OC)c1)OCO2,4.35% (inactive)
12,N#CCCNC(CC(=O)O)C(=O)O (stereo not drawn),10.7% (inactive)
13,Cc1ccc2nc3c(C)cc(=O)cc-3sc2c1,41.1% (inactive)
14,Oc1ccc(O)c(-c2ccccc2)c1,61.5% (inactive)
15,CCN(CC)CCOC(=O)c1noc2cc([N+](=O)[O-])ccc12,0.7% (inactive)
16,Nc1cccc(N2N=C(C(=O)O)CC2=O)c1,-7% (inactive)
17,Cc1ccccc1NC(=O)CC(=O)N1N=C(N(CCC#N)c2ccccc2Cl)CC1c1ccccc1 (stereo not drawn),4.1% (inactive)
18,NC(=O)N/N=C/c1ccccc1O,28.8% (inactive)
19,CCCCCC(=O)Oc1ccccc1OC,-8.1% (inactive)
20,C=C(C)COc1ccc(Nc2ccccc2)cc1,5.7% (inactive)

row,SMILES,growth inhibition
1,NCCCCCC(=O)O,-37.5% (inactive)
2,Cc1cc(Br)ccc1NC1=CC(=O)C(=O)c2ccccc21,9.95% (inactive)
3,Cc1cc2c(=O)cc(-c3ccncc3)oc2c(C(=O)O)c1C,20.7% (inactive)
4,CC1(C)CC(C2=NCCO2)CC(C)(C)N1,-43.7% (inactive)
5,C=CCOc1cc2c(cc1C(C)c1ccc(OCC)c(C)c1)OCO2 (stereo not drawn),4.35% (inactive)
6,COc1cccc(Oc2ccc(C)cc2)c1,17.2% (inactive)
7,CCOC(=O)c1nnn(Cc2ccccc2)c1N,-2.1% (inactive)
8,NC(=O)/C(=C(/O)C(=O)O)c1ccnc2ccccc12,4.85% (inactive)
9,C[Si](C)(C)c1ccc(-c2ccccc2)cc1,20.1% (inactive)
10,COC(=O)/C(=C\c1ccc(N(CCC#N)CCC#N)cc1)NC(=O)c1cc([N+](=O)[O-])ccc1Cl,-0.55% (inactive)
11,CC1C[C@]2(C)C(=NCCN)Nc3ccccc3[C@@H]2N(C)c2ccccc21 (stereo partly drawn),-14.4% (inactive)
12,COC(=O)c1cc(=O)[nH]c(=O)[nH]1,-10.6% (inactive)
13,CC(=O)c1cccc(NC(=O)Oc2ccc(C(=O)OCc3ccccc3)cc2)c1,71.2% (active)
14,NC(=O)C(Cc1ccccc1)NC(=O)C1CCCN1 (stereo not drawn),4.2% (inactive)
15,COc1ccccc1NC(N)=S,-9.1% (inactive)
16,CN(C(=O)/C=C/c1ccccc1)c1ccccc1,45.6% (inactive)
17,Cc1ccc(N2CCN(c3ccc(C)cc3)C2=C2N(c3ccc(C)cc3)CCN2c2ccc(C)cc2)cc1,78.5% (active)
18,c1ccc2c(CCNC3=NCCO3)cccc2c1,-11.1% (inactive)
19,COC1(OC)CC2C(=O)N(Cc3ccccc3)C1C=C2S(=O)(=O)c1ccccc1 (stereo not drawn),2.5% (inactive)

# Assay: NCI Yeast Anticancer Drug Screen. Data for the mec2-1 strain (AID 157)
# Settings: S. cerevisiae mec2-1 strain, at 50.0 µM, hits give high values
# How it was run: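 Growth inhibition is read against vehicle-treated controls after compound exposure of the mec2-1 yeast strain, which is defective in DNA damage repair or cell cycle control.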
row,SMILES,growth inhibition
1,COc1cc2c(cc1O)C(=O)CCCC2,0.75% (inactive)
2,CC(O)C1CCCCC1O (stereo not drawn),-28.3% (inactive)
3,CC(=O)OCC1OC(n2cccnc2=O)C(OC(C)=O)C1OC(C)=O (stereo not drawn),2.75% (inactive)
4,CCCCOC(=O)c1c2nc3c(C(=O)OCCCC)ccc(C)c3oc-2c(C)c(=O)c1NC(C)=O,5.1% (inactive)
5,O=C(Nc1cccc([N+](=O)[O-])c1)OCC#CCOC(=O)Nc1cccc([N+](=O)[O-])c1,7.5% (inactive)
6,Nc1cccc2ccc(Cl)nc12,19.4% (inactive)
7,O=P(O)(O)OC1C(OP(=O)(O)O)C(OP(=O)(O)O)C(OP(=O)(O)O)C(OP(=O)(O)O)C1OP(=O)(O)O.[Cu+2] (stereo not drawn),-18.8% (inactive)
8,CC(C)SSC(=O)N1CCCC1C(=O)O (stereo not drawn),3.05% (inactive)
9,O=[N+]([O-])c1ccc(/C=N\NC(=S)Nc2ccc3cn[nH]c3c2)cc1,14.6% (inactive)
10,COC(=O)CCCCCNC(=O)NCCCCCC(=O)OC,-21% (inactive)
11,COc1cc2c(cc1Cc1cc(OC)c(OC)c(OC)c1)OCO2,-17.2% (inactive)
12,N#CCCNC(CC(=O)O)C(=O)O (stereo not drawn),1.55% (inactive)
13,Cc1ccc2nc3c(C)cc(=O)cc-3sc2c1,34.6% (inactive)
14,Oc1ccc(O)c(-c2ccccc2)c1,36.2% (inactive)
15,CCN(CC)CCOC(=O)c1noc2cc([N+](=O)[O-])ccc12,12.9% (inactive)
16,Nc1cccc(N2N=C(C(=O)O)CC2=O)c1,-19.8% (inactive)
17,Cc1ccccc1NC(=O)CC(=O)N1N=C(N(CCC#N)c2ccccc2Cl)CC1c1ccccc1 (stereo not drawn),-10% (inactive)
18,NC(=O)N/N=C/c1ccccc1O,11.2% (inactive)
19,CCCCCC(=O)Oc1ccccc1OC,-5.55% (inactive)
20,C=C(C)COc1ccc(Nc2ccccc2)cc1,18.4% (inactive)

row,SMILES,growth inhibition
1,NCCCCCC(=O)O,-25.4% (inactive)
2,Cc1cc(Br)ccc1NC1=CC(=O)C(=O)c2ccccc21,19.6% (inactive)
3,Cc1cc2c(=O)cc(-c3ccncc3)oc2c(C(=O)O)c1C,0.2% (inactive)
4,CC1(C)CC(C2=NCCO2)CC(C)(C)N1,-29.2% (inactive)
5,C=CCOc1cc2c(cc1C(C)c1ccc(OCC)c(C)c1)OCO2 (stereo not drawn),-8.95% (inactive)
6,COc1cccc(Oc2ccc(C)cc2)c1,-12.8% (inactive)
7,CCOC(=O)c1nnn(Cc2ccccc2)c1N,-7.35% (inactive)
8,NC(=O)/C(=C(/O)C(=O)O)c1ccnc2ccccc12,-4.8% (inactive)
9,C[Si](C)(C)c1ccc(-c2ccccc2)cc1,-8.65% (inactive)
10,COC(=O)/C(=C\c1ccc(N(CCC#N)CCC#N)cc1)NC(=O)c1cc([N+](=O)[O-])ccc1Cl,-3.65% (inactive)
11,CC1C[C@]2(C)C(=NCCN)Nc3ccccc3[C@@H]2N(C)c2ccccc21 (stereo partly drawn),-25.6% (inactive)
12,COC(=O)c1cc(=O)[nH]c(=O)[nH]1,-12.8% (inactive)
13,CC(=O)c1cccc(NC(=O)Oc2ccc(C(=O)OCc3ccccc3)cc2)c1,88.9% (active)
14,NC(=O)C(Cc1ccccc1)NC(=O)C1CCCN1 (stereo not drawn),1.35% (inactive)
15,COc1ccccc1NC(N)=S,-8.5% (inactive)
16,CN(C(=O)/C=C/c1ccccc1)c1ccccc1,13.4% (inactive)
17,Cc1ccc(N2CCN(c3ccc(C)cc3)C2=C2N(c3ccc(C)cc3)CCN2c2ccc(C)cc2)cc1,20.4% (inactive)
18,c1ccc2c(CCNC3=NCCO3)cccc2c1,-16.6% (inactive)
19,COC1(OC)CC2C(=O)N(Cc3ccccc3)C1C=C2S(=O)(=O)c1ccccc1 (stereo not drawn),9.65% (inactive)
